Source: PubChem BioAssay AID720700 (The Scripps Research Institute Molecular Screening Center, 2013)
Values joined by “and” are separate entries in the source; they are usually repeats but may differ in a detail not shown here. Equal values may be shown once. Hit rate of the full screen: of about 370,000 compounds, about 3,100 (0.84%) were called active. For the sample, actives were picked, then their nearest neighbours and some compounds at random. Unmarked numbers belong to inactive results. Rule as the data show it: active = inhibition above about 9.5%; inactive = the rest.

Molecular target: 1-phosphatidylinositol 4,5-bisphosphate phosphodiesterase gamma-1 (Homo sapiens) (UniProt P19174)
Sequence (P19174 whole entry, looked up): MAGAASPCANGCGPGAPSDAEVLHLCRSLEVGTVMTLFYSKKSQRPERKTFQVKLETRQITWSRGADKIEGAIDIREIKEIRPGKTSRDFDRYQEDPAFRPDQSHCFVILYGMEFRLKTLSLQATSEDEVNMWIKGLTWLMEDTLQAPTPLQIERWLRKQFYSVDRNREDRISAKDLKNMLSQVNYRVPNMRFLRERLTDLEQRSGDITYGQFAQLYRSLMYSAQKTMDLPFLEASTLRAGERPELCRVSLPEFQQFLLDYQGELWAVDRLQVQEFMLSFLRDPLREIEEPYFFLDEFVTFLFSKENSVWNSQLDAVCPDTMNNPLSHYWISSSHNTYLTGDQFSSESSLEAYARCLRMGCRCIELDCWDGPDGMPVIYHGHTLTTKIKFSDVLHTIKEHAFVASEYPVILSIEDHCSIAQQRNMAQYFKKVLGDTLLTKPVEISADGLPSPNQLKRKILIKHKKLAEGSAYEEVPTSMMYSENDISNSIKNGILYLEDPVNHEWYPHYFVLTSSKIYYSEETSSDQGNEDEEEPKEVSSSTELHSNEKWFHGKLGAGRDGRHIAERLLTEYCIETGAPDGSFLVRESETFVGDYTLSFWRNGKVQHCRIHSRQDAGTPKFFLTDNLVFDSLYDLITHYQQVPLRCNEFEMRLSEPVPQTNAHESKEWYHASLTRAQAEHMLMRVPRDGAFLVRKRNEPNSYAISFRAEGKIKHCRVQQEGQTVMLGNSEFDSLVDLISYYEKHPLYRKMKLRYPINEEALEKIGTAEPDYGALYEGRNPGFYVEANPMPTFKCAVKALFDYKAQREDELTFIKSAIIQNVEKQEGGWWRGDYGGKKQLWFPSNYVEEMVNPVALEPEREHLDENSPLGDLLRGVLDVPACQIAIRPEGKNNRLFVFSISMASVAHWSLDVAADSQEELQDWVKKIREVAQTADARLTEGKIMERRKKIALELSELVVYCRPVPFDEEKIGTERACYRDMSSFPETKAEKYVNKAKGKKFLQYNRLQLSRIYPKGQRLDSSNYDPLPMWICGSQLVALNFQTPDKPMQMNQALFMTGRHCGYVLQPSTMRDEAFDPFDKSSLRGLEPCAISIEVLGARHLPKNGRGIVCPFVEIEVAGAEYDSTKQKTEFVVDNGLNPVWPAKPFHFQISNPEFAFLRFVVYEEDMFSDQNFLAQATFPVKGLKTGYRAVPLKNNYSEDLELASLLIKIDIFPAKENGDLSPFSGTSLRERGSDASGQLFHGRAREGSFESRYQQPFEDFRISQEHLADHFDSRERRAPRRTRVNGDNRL
Assay: blockers of human PLCG1 activity – biochemical, fluorescence, purified enzyme, primary screen (AID 720700)
Details: purified PLC-gamma1, fluorogenic substrate, at 12.2 µM, hits give high values

Row | Structure (SMILES) | inhibition
1 | Cc1cc(-c2ccc(N)c(C)c2)ccc1N | 2.25%
2 | O=C(NC1CCCCC1)N1Cc2cc(N3CCCCC3)ccc2-n2nncc2C1 | -5.89%
3 | Oc1ccc2c3c1OC1[C@H](O)CC[C@@]4(O)[C@@H](C2)N(CC2CC2)CC[C@]314 (stereo not given in full) | -3.08% and -2.01%
4 | CC(=O)N1CN2CN(C(C)=O)CC(C(=O)c3ccc(Br)cc3)(C2)C1 | 11.9% (active)
5 | CCN(CC)P(=O)(Oc1cccc(C)c1)N(CC)CC | 7.26%
6 | CCOC(=O)C(O)(c1ccc(N)c(OC)c1)C(F)(F)F (stereo not given) | 0.45%
7 | COC(=O)C1=C(c2ccc(-c3ccccc3)c(F)c2)C[C@@H]2CC[C@H]1N2C(=O)NCc1ccc(F)cc1 | 11.8% (active)
8 | COC(=O)C1=C(c2cccc(OCc3ccccc3)c2)C[C@@H]2CC[C@H]1N2C(=O)NCc1ccc(Br)cc1 | 0.93%
9 | COC(=O)C1=C(c2ccc(F)cc2OCc2ccccc2)C[C@@H]2CC[C@H]1N2C(=O)NCc1ccc(Cl)cc1 | 4.35%
10 | CN(C)CCN(CC1CCCN(Cc2ccccc2F)C1)C(=O)Cc1ccc(F)c(F)c1 (stereo not given) | 1.2%
